# Data from PubChem BioAssay.
# Inconclusive results are not listed. Active and inactive are the calls of the source. Cut-off read from the data, not from the text of the source, unless noted: active = inhibition above about 80%; inactive = the rest.
# How the values were obtained:
# [1] = P. berghei load reduction in hepatocytes – cell-based, HepG2, luciferase luminescence, HepG2 viability, primary screen (AID 624349; in the data active = parasite load remaining mostly below about 12%, no sharp cut-off; inactive = mostly above about 10%;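 note: 100% = mean of DMSO negative control wells on the same plate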); details: P. berghei liver stage in HepG2, luciferase luminescence, concentration not given here; parasite load remaining: stronger effect = lower value; viability: measured here: HepG2 viability without parasites
# [2] = viability loss in pontine glioma line – cell-based, SU-DIPG-XVII, MIPE5.0, CellTiter-Glo, qHTS, dose response (AID 1347060; cut-off not given, nearly all actives have AC50 up to about 26 µM;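 note: cells exposed to compound for 48 hours before viability readout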); details: CellTiter-Glo ATP luminescence
# [3] = viability loss in pontine glioma line – cell-based, SU-DIPG-XXV, MIPE5.0, CellTiter-Glo, qHTS, dose response (AID 1347065; cut-off not given, nearly all actives have AC50 up to about 26 µM;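 note: cells exposed to compound for 48 hours before ATP readout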); details: CellTiter-Glo ATP luminescence
# [4] = JHH-DIPG-1 glioma cell viability, MIPE5.0 library, CellTiter-Glo luminescence, qHTS (AID 1347067; cut-off not given, nearly all actives have AC50 up to about 26 µM;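 note: cells exposed to compound for 48 hours before readout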); details: JHH-DIPG-1 glioma viability, CellTiter-Glo ATP luminescence
# [5] = growth inhibition of DIPG cells – cell-based, MIPE5.0 library, qHTS (AID 1347068; cut-off not given, nearly all actives have IC50 up to about 30 µM;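 note: cells exposed to compound for 48 hours before viability readout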); details: SU-DIPG-XXV viability
# [6] = growth inhibition, single agent or in combination, cell-based, chromothripsis tumors, cisplatin or BGB combos (AID 1671449); details: LFS_MB_P medulloblastoma cells;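 note: cells exposed for 96 hours; 0% = vehicle DMSO and 100% = killing by high DMSO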
# [7] = growth inhibition, single agent and combos, cell-based, chromothripsis tumors, cisplatin or BGB combos (AID 1671450); details: HDN33 neuroblastoma cells, stronger effect = higher value;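 note: cells exposed to compound for four days; 0% = vehicle DMSO and 100% = cell killing by high DMSO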
# [8] = growth inhibition, single agents and combos, ICB984, cell-based, cisplatin or BGB combos, synergistic combos for chromothripsis tumors (AID 1671451; call rule not given here;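 note: cells exposed for 96 hours before readout; 0% = vehicle DMSO and 100% = killing by high DMSO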); details: ICB984 medulloblastoma cells, drug combinations, stronger effect = higher value
# [9] = growth inhibition, single agents and combos, LFS_MB_1R, cell-based, cisplatin or BGB combos, synergistic combos for chromothripsis tumors (AID 1671452); details: LFS_MB_1R medulloblastoma cells, stronger effect = higher value;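 note: cells exposed for 96 hours before readout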
# [10] = growth inhibition, single agents and combos, HTB85, cell-based, BGB or cisplatin IC20 combos, synergistic combos for chromothripsis tumors (AID 1671453); details: HTB85 osteosarcoma cells, drug combinations, stronger effect = higher value;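 note: cells exposed for 96 hours before readout; 0% = vehicle DMSO and 100% = high DMSO killing control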
# [11] = growth inhibition, single agents and combos, CRL2098, cell-based, BGB or cisplatin IC20 combos, synergistic combos for chromothripsis tumors (AID 1671454); details: CRL2098 osteosarcoma cells, drug combinations, stronger effect = higher value;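 note: cells exposed for 96 h before readout; 0% = vehicle DMSO and 100% = killing by high DMSO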
# [12] = growth inhibition, single agents and combos, HD-MB03, cell-based, BGB or cisplatin IC20 combos, synergistic combos for chromothripsis tumors (AID 1671455; in the data active = inhibition above about 83%;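 note: 0% = vehicle DMSO and 100% = high DMSO as cytotoxic control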); details: HD-MB03 medulloblastoma cells, stronger effect = higher value
# [13] = growth inhibition, single agents and combos, UWB1.289, cell-based, BGB or cisplatin combos, synergistic combos for chromothripsis tumors (AID 1671456); details: UWB1.289 ovarian carcinoma cells, stronger effect = higher value;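 note: cells exposed to compound for four days; 0% = vehicle DMSO and 100% = killing by high DMSO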
# [14] = growth inhibition, single agents and combos, LFS_MB_2R, cell-based, cisplatin combos, synergistic combos for chromothripsis tumors (AID 1671457); details: LFS_MB_2R medulloblastoma cells, stronger effect = higher value;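 note: cells exposed to compound for four days before readout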
# [15] = growth inhibition, MDA-MB-436, cell-based, BGB or cisplatin combos, synergistic combos for chromothripsis tumors (AID 1671458; call rule not given here;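 note: cells exposed for 96 hours; 0% = vehicle DMSO and 100% = killing by high DMSO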); details: MDA-MB-436 breast carcinoma growth inhibition, drug combinations, stronger effect = higher value
# [16] = UWB1.289_BRCA1 ovarian cancer growth, cell-based, BGB or cisplatin combinations (AID 1671459); details: UWB1.289 BRCA1 ovarian carcinoma, drug combinations, stronger effect = higher value
# [17] = drug combination toxicity in non-malignant astrocytes – cell-based, BGB or cisplatin IC20 combos, cytotoxicity control for chromothriptic childhood tumor combination screen (AID 1671460); details: Human astrocytes, viability inhibition, drug combinations, at 0.5 µM, stronger effect = higher value;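 note: cells exposed to compounds for 96 hours before viability readout; 0% = vehicle and 100% = killing control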
# [18] = BT084 cell growth, single and combined drugs, ICGC_MB145, cisplatin and BGB IC40 combos (AID 1671461); details: BT084 medulloblastoma cells, drug combinations, stronger effect = higher value;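 note: cells exposed to drugs for 96 hours; 0% = vehicle DMSO and 100% = high DMSO full killing control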
# [19] = RCMB18 cell growth, single agent and combined, cisplatin and BGB IC40 combos (AID 1671462); details: RCMB18 medulloblastoma cells, stronger effect = higher value;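 note: cells exposed to compound for four days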
# [20] = CRL1545 cell growth, single agent and combined, cisplatin and BGB IC20 combos (AID 1671464); details: CRL1545 osteosarcoma cells, stronger effect = higher value;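 note: cells exposed to compound for 96 hours before readout; 0% = vehicle DMSO and 100% = high DMSO killing control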
# [21] = measured here: combination with BGB IC40, at 0.05 µM
# [22] = measured here: with BGB IC20 combination, at 0.5 µM
# [23] = measured here: with cisplatin IC20 combination, at 0.5 µM
# [24] = measured here: combination with cisplatin, at 0.5 µM
# [25] = measured here: combination with cisplatin, at 5 µM
smiles,measurement,setting,value
COc1ccc(CNc2nc(N(CCO)CCO)nc3c2ncn3C(C)C)cc1,parasite load remaining,[1],40.6% (inactive)
same,viability,[1],84%
same,AC50,[2],7.42 µM (active)
same,AC50,[3],10.5 µM (active)
same,AC50,[4],5.25 µM (active)
same,IC50,[5],11.8 µM (active)
CN[C@@H]1CN(c2ccc3c(=O)c(C(=O)O)cn(-c4nccs4)c3n2)C[C@H]1OC,AC50,[2],0.91 µM (active)
same,AC50,[3],5.74 µM (active)
same,AC50,[4],9.1 µM (active)
same,inhibition,"[6]; at 0.5 µM, stronger effect = higher value",-19.9% (inactive)
same,inhibition,"[6]; measured here: combination with BGB IC20, at 0.005 µM",-32.1%
same,inhibition,"[6]; measured here: combination with BGB IC40, at 0.005 µM",-41.7%
same,inhibition,[6]; [21],-39.5%
same,inhibition,"[6]; measured here: combination with cisplatin, at 0.5 µM, stronger effect = higher value",-37.3%
same,inhibition,"[6]; measured here: combination with cisplatin, at 5 µM, stronger effect = higher value",59.3%
same,inhibition,"[7]; BGB combo, at 5 µM",99.1%
same,inhibition,[7]; at 0.5 µM,57% (inactive)
same,inhibition,"[7]; cisplatin combo, at 5 µM",99.4%
same,inhibition,[7]; [22],48.4%
same,inhibition,[7]; [23],56.4%
same,inhibition,"[7]; single agent, at 5 µM",99.6%
same,inhibition,"[8]; BGB IC20 combo, at 0.005 µM",19.2%
same,inhibition,"[8]; BGB IC40 combo, at 0.005 µM",-11.4%
same,inhibition,"[8]; BGB IC40 combo, at 0.05 µM",100%
same,inhibition,[8]; at 0.5 µM,-34.8% (inactive)
same,inhibition,"[8]; cisplatin combo, at 0.05 µM",100%
same,inhibition,"[8]; cisplatin combo, at 0.5 µM",-31.3%
same,inhibition,"[8]; cisplatin combo, at 5 µM",-34.3%
same,inhibition,"[8]; measured here: 5 uM single agent, at 5 µM",-6.89%
same,inhibition,[9]; at 0.5 µM,3.38% (inactive)
same,inhibition,[9]; [21],4.5%
same,inhibition,[9]; [24],47.4%
same,inhibition,[9]; [25],92.8%
same,inhibition,[10]; at 0.5 µM,51.4% (inactive)
same,inhibition,"[10]; measured here: with BGB IC20, at 0.5 µM",49.9%
same,inhibition,"[10]; measured here: with BGB IC20, at 5 µM",99.2%
same,inhibition,"[10]; measured here: with cisplatin IC20, at 0.5 µM",42.9%
same,inhibition,"[10]; measured here: with cisplatin IC20, at 5 µM",99.3%
same,inhibition,"[10]; single agent, at 5 µM",99.2%
same,inhibition,[11]; at 0.5 µM,18.1% (inactive)
same,inhibition,"[11]; measured here: combination with BGB at IC20, at 0.5 µM",27.9%
same,inhibition,"[11]; measured here: combination with cisplatin at IC20, at 0.5 µM",-2.11%
same,inhibition,[12]; at 0.5 µM,72.5% (inactive)
same,inhibition,"[12]; measured here: combo with BGB at IC20, at 0.5 µM",63.8%
same,inhibition,"[12]; measured here: combo with cisplatin at IC20, at 0.5 µM",74.4%
same,inhibition,[13]; at 0.5 µM,14.7% (inactive)
same,inhibition,"[13]; measured here: inhibition with BGB combination, at 0.05 µM",-25.3%
same,inhibition,"[13]; measured here: inhibition with cisplatin combination, at 0.05 µM",-22.6%
same,inhibition,[14]; at 0.5 µM,-28.9% (inactive)
same,inhibition,[14]; [24],-26%
same,inhibition,[14]; [25],34.8%
same,inhibition,[15]; at 0.5 µM,25.6% (inactive)
same,inhibition,"[15]; measured here: BGB combination, at 0.5 µM",14%
same,inhibition,"[15]; measured here: BGB combination, at 5 µM",70.2%
same,inhibition,"[15]; measured here: cisplatin combination, at 0.5 µM",8.1%
same,inhibition,"[15]; measured here: cisplatin combination, at 5 µM",85.8%
same,inhibition,"[16]; BGB combination, concentration series, at 5 µM",94.6%
same,inhibition,[16]; at 0.5 µM,13.7% (inactive)
same,inhibition,"[16]; cisplatin combination, concentration series, at 5 µM",98.3%
same,inhibition,[17],33.4% (inactive)
same,inhibition,[17]; measured here: combo with BGB IC20,29%
same,inhibition,[17]; measured here: combo with cisplatin IC20,13.3%
same,inhibition,[18]; at 0.5 µM,-20% (inactive)
same,inhibition,"[18]; cisplatin combination, at 0.5 µM",-18.3%
same,inhibition,"[18]; cisplatin combination, at 5 µM",37.6%
same,inhibition,"[18]; measured here: BGB IC40 combination 0.05 uM, at 0.05 µM",-77.9%
same,inhibition,"[18]; single agent, at 5 µM",101%
same,inhibition,[19]; at 0.5 µM,-5.3% (inactive)
same,inhibition,"[19]; cisplatin combo, at 5 µM",84.6%
same,inhibition,"[19]; measured here: BGB IC40 combination, at 0.05 µM",-18.9%
same,inhibition,[19]; [24],32.1%
same,inhibition,"[19]; single agent, at 5 µM",87.5%
same,inhibition,[20]; at 0.5 µM,17.4% (inactive)
same,inhibition,[20]; [22],16.9%
same,inhibition,[20]; [23],16.4%
same,inhibition,"[20]; single agent, at 0.05 µM",9.09%
same,inhibition,"[20]; single agent, at 5 µM",99.7%
